A short description of experiment [1]: qHTS RealTime-Glo MT Cell Viability Assay in HepG2 cells - 24 hour (AID 1224867). Note: nearly all actives have a fitted effect of over 50% in size. The method, boiled down: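 HepG2 cells were seeded at 600 cells/well together with NanoLuc luciferase and a cell-permeant prosubstrate, preincubated 5 h at 37 C/5% CO2, then pin-dosed with compounds in DMSO. Nonlytic luminescence from viable cells was read at each time point.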
Background: In qHTS, concentration-response curves come from the screen itself.

Experiment [2] can be described thus: qHTS RealTime-Glo MT Cell Viability Assay in HEK293 cells - 32 hour (AID 1224868). Note: top concentration of the series differs between compounds; nearly all actives have a fitted effect of over 50% in size. The method, boiled down:
(§1)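 HEK293 cells were seeded at 600 cells/well together with NanoLuc luciferase and cell-permeant prosubstrate, preincubated 5 h at 37 C/5% CO2, then given compound in DMSO by pintool. Luminescence from viable-cell prosubstrate reduction was read repeatedly over 40 h.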

Experiment [3] can be described thus: A CellTox Green Cytotoxicity Assay to monitor cytotoxicity in HEK293 cells - 0 hour (AID 1224869). Note: nearly all actives have a fitted effect of over 50% in size. The method, boiled down:
(§2)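 HEK293 cells, 600/well, were preincubated 5 hours and then exposed to compounds at 37 C for up to 40 hours. A cell-impermeant cyanine dye staining dead-cell DNA was read by fluorescence at 0, 8, 16, 24, 32 and 40 h time points.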

Experiment [4] can be described thus: qHTS RealTime-Glo MT Cell Viability Assay in HepG2 cells - 40 hour (AID 1224870). Note: nearly all actives have a fitted effect of over 50% in size. The method, boiled down: (§3)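 HepG2 cells mixed with RealTime-Glo MT reagents (NanoLuc plus cell-permeant prosubstrate) were seeded at 600 cells/well, incubated 5 h at 37 C/5% CO2, then pinned with compounds in DMSO; nonlytic luminescence tracked viability during 40 h treatment.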

Experiment [5] is described as follows: qHTS RealTime-Glo MT Cell Viability Assay in HEK293 cells - 16 hour (AID 1224872). Note: nearly all actives have a fitted effect of over 50% in size. Note: potency is the fitted concentration of half-maximal effect. A digest of the protocol: as §1
Experiment [6] is described as follows: qHTS RealTime-Glo MT Cell Viability Assay in HepG2 cells - 8 hour (AID 1224873). Note: nearly all actives have a fitted effect of over 55% in size. A digest of the protocol:
as §3

Experiment [7] can be described thus: qHTS RealTime-Glo MT Cell Viability Assay in HEK293 cells - 40 hour (AID 1224874). Note: nearly all actives have a fitted effect of over 50% in size. The conditions noted are these: RealTime-Glo luminescence; max response: stronger effect = lower value. The method, boiled down:
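600 cells/well were plated with the nonlytic NanoLuc/prosubstrate reagent, pre-incubated 5 h, then given 23 nL of compound in DMSO. Incubation at 37 C for 40 h, with luminescence from viable-cell-reduced substrate read repeatedly from 0 h.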

A short description of experiment [8]: A CellTox Green Cytotoxicity Assay to monitor cytotoxicity in HEK293 cells - 24 hour (AID 1224875). Note: series mostly up to about 77 µM; nearly all actives have a fitted effect of over 45% in size. A digest of the protocol:
as §2

The nature of experiment [9]: A CellTox Green Cytotoxicity Assay to monitor cytotoxicity in HEK293 cells - 40 hour (AID 1224871). Note: nearly all actives have a fitted effect of over 45% in size. A digest of the protocol:
as §2

A number with no mark means an inactive call. Inconclusive results are not listed. The source made the active and inactive calls. Calls come from the whole dose curve; as a rule, active = well fitted curve in the direction sought with a large enough effect in the repeat runs; inconclusive = weak or mixed curves; inactive = no such curve, though single readings can be large; an effect the other way counts as inactive or inconclusive.
% is set by controls: 0 for no effect and ±100 for the full control effect.

With `Cc1ccc(C(=O)C(=O)O)cc1C`, the outcome in experiment [1], in experiment [4] and in experiment [6] was inactive. In addition, the Potency result in experiment [2], in experiment [3], in experiment [5] and in experiment [8] was “inactive” each time. Further, in experiment [7], the max response is -0.829%.

On to `Cc1nc2ccccc2c(=O)o1`, for which the outcome in experiment [1], in experiment [4] and in experiment [6] was inactive. Besides, the Potency result in [2], in [3] and in experiment [5] was “inactive” throughout. In addition, the max response in experiment [7] was 5.55%.

On to `O=C(CN1CCN(Cc2ccc3c(c2)OCO3)CC1)N1c2ccccc2Sc2ccccc21`, for which the result in [1], in [4] and in [6] was inactive. The Potency result in experiment [3], in experiment [9] and in experiment [5] was “inactive” in each case.

As for `OCCCCCCCl`, the compound was classed as inactive in experiment [1], in experiment [4] and in [6]. For the same compound, the Potency entry in [2], in experiment [3], in experiment [5] and in experiment [8] was “inactive” throughout. For the same compound, the max response in [7] is -5.21%.

As for `CCCCCCCCCCCCOC(C)=O`, the compound was classed as inactive in experiment [1], in experiment [4] and in experiment [6]. In addition, the Potency entry in experiment [3], in [9], in [5] and in experiment [8] was “inactive” throughout.

In the case of `CC(C)CCO`, the Potency result in experiment [2], in experiment [3], in [9], in experiment [5] and in [8] was “inactive” in each case. In addition, in experiment [4], the compound was called inactive. For the same compound, the max response in experiment [7] was 3.55%.

Turning to `COC(/C=C(\C)CCC=C(C)C)OC`, the result in experiment [1], in [4] and in experiment [6] was inactive. In addition, the Potency result in [2], in experiment [9] and in experiment [5] was “inactive” each time.

`COc1ccc(N=Nc2cc(C)c(N=Nc3ccc(S(=O)(=O)O)cc3)cc2OC)cc1`: the result in experiment [1] and in experiment [4] was inactive. Further, the Potency result in [2], in experiment [3], in experiment [9], in experiment [5] and in experiment [8] was “inactive” in each case.

For `CC(C)=CC(C)(C)C`, the compound was classed as inactive in experiment [1], in experiment [4] and in experiment [6]. In addition, the Potency result in [2], in experiment [3], in experiment [5] and in [8] was “inactive” each time. The max response in experiment [7] was 6.16%.

With `CCC(O)C(C)(C)C` (stereo not given), the outcome in experiment [1], in experiment [4] and in experiment [6] was inactive. The Potency entry in experiment [2], in experiment [3] and in [5] was “inactive” in each case. Also, the max response in experiment [7] was 2.07%.

`CC(C)(C)c1ccc(C=O)cc1`: the result in experiment [1], in [4] and in [6] was inactive. In addition, the Potency entry in experiment [2], in experiment [3], in experiment [5] and in [8] was “inactive” in each case. The max response in experiment [7] is 0.97%.

As to `C=C[Si](C)(C)O[Si](C)(C)C=C`, the compound was called inactive in experiment [1] and in experiment [4]. The Potency result in experiment [2], in [3] and in [5] was “inactive” throughout. Moreover, the max response in experiment [7] was -1.44%.

In the case of `Nc1ccc(S(=O)(=O)NC(=O)c2ccccc2)cc1`, the outcome in experiment [1], in [4] and in experiment [6] was inactive. Further, the Potency result in [2], in experiment [3], in experiment [5] and in experiment [8] was “inactive” each time. In experiment [7], the max response is 2.96%.

For the compound `COc1cc2c(Nc3ccc(Br)cc3F)ncnc2cc1OCC1CCN(C)CC1`, the compound was called inactive in [1], in experiment [4] and in [6]. For the same compound, the Potency result in [2], in [3], in experiment [5] and in experiment [8] was “inactive” each time. Besides, in experiment [7], the max response was 6.99%.

As to `CCCCOC(=O)[C@@H](C)Oc1ccc(Oc2ccc(C(F)(F)F)cn2)cc1`, the result in [1], in [4] and in experiment [6] was inactive. Moreover, the Potency entry in experiment [3] was “inactive”. Besides, the Potency in experiment [5] was 31.1 µM (active).

Take `CNC(=O)NC`: the result in experiment [1] and in experiment [4] was inactive. Further, the Potency entry in experiment [2], in experiment [3], in experiment [5] and in experiment [8] was “inactive” each time. The max response in [7] was 1.12%.

With `C=CCOc1cc(Cl)ccc1C(=O)NCCN(CC)CC`, the result in experiment [1], in [4] and in [6] was inactive. Also, the Potency entry in [2], in experiment [3] and in [5] was “inactive” throughout.

Take `CC(=O)c1ccc(OCC(=O)N2CCCCC2)cc1`: the compound was called inactive in experiment [1], in [4] and in experiment [6]. Besides, the Potency result in [2], in experiment [3], in experiment [5] and in experiment [8] was “inactive” throughout.

As for `C=CC(C)(O)CC/C=C(\C)CC` (stereo not given), the outcome in experiment [1], in experiment [4] and in experiment [6] was inactive. The Potency result in experiment [2], in experiment [3], in experiment [5] and in experiment [8] was “inactive” throughout.

For the compound `O=C1CC[C@H](C(=O)N2CCCCC2)N1`, the compound was called inactive in experiment [1], in experiment [4] and in experiment [6]. Further, the Potency result in experiment [2], in [3], in experiment [5] and in experiment [8] was “inactive” throughout.

For the compound `c1ccc(CNc2ncnc3nc[nH]c23)cc1`, the compound was classed as inactive in experiment [1], in [4] and in [6]. Moreover, the Potency result in [3], in [9] and in experiment [8] was “inactive” throughout.

For `O=S(=O)(O)SSS(=O)(=O)O`, the compound was called inactive in experiment [1], in experiment [4] and in experiment [6]. Besides, the Potency entry in [2], in experiment [3] and in experiment [5] was “inactive” throughout. In experiment [7], the max response is 4.41%.

For the compound `CCCCC/C=C/CC(=O)OC`, the result in experiment [1] and in experiment [4] was inactive. Besides, the Potency entry in [2], in experiment [3], in experiment [5] and in experiment [8] was “inactive” in each case.

Take `CCCCCCCC[Si](OCC)(OCC)OCC`: the outcome in [1], in [4] and in [6] was inactive. Also, the Potency entry in experiment [2], in experiment [3], in [5] and in experiment [8] was “inactive” in each case. The max response in [7] is 0.929%.

Consider `Cc1oc(=O)oc1CN1CCN(c2cc3c(cc2F)c(=O)c(C(=O)O)c2n3C(C)S2)CC1` (stereo not given), for which the compound was called inactive in experiment [1] and in experiment [4]. In addition, the Potency result in experiment [2], in [3], in experiment [9], in [5] and in experiment [8] was “inactive” each time. For the same compound, the max response in [7] is 5.9%.

Take `CC(=O)Nc1ncc([N+](=O)[O-])s1`: the result in [1] and in experiment [4] was inactive. Besides, the Potency result in [2], in experiment [3] and in experiment [5] was “inactive” each time. In addition, the max response in [7] is 0.8%.

For `CCOC(=O)CCCCCCCCC(=O)OCC`, the compound was classed as inactive in [1] and in experiment [4]. In addition, the Potency entry in [2], in [3], in [5] and in [8] was “inactive” in each case. Also, the max response in experiment [7] is 5.25%.

Take `CC(C)COC(=O)CC(C(=O)OCC(C)C)S(=O)(=O)O` (stereo not given): the call in experiment [1], in experiment [4] and in experiment [6] was inactive. In addition, the Potency result in experiment [2], in experiment [3], in [5] and in [8] was “inactive” throughout.

Regarding `COCC(=O)Nc1c(I)c(C(=O)NCC(O)CO)c(I)c(C(=O)N(C)CC(O)CO)c1I` (stereo not given), the compound was called inactive in experiment [1], in [4] and in experiment [6]. For the same compound, the Potency entry in [3], in experiment [9] and in experiment [8] was “inactive” each time.

Consider `CC1=NN(c2ccc(S(=O)(=O)O)cc2)C(=O)C1N=Nc1ccccc1` (stereo not given), for which the compound was classed as inactive in experiment [1], in experiment [4] and in experiment [6]. In addition, the Potency entry in experiment [3] and in experiment [8] was “inactive” each time.

On to `C[C@H](CCC(=O)O)[C@H]1CC[C@H]2[C@@H]3[C@H](O)C[C@@H]4C[C@H](O)CC[C@]4(C)[C@H]3C[C@H](O)[C@]12C`, for which the result in experiment [1], in experiment [4] and in [6] was inactive. Moreover, the Potency result in experiment [2], in experiment [3] and in [5] was “inactive” each time. In addition, the max response in experiment [7] was -1.02%.

As to `CCOC(=O)CC#N`, the outcome in [1] and in [4] was inactive. The Potency result in experiment [2], in experiment [3], in [9], in experiment [5] and in experiment [8] was “inactive” each time.

With `CCOc1ccc(NC(=O)OC(C)C)cc1OCC`, the outcome in experiment [1], in [4] and in [6] was inactive. In addition, the Potency result in experiment [3], in experiment [9], in experiment [5] and in experiment [8] was “inactive” each time.

Consider `CC(=O)OC(C(=O)c1ccccc1)c1ccccc1` (stereo not given), for which the call in [1], in [4] and in experiment [6] was inactive. Moreover, the Potency entry in experiment [3], in experiment [9] and in experiment [8] was “inactive” throughout.

`CCC(=O)OCCC(C)CCC=C(C)C` (stereo not given): the call in experiment [1], in experiment [4] and in [6] was inactive. In addition, the Potency result in experiment [2], in experiment [3] and in experiment [5] was “inactive” each time. Besides, the max response in experiment [7] is -5.38%.

The values are drawn from PubChem BioAssay (Tox21).
